ChEMBL document CHEMBL1201862, “PubChem BioAssay data set” (2004)
Among all 42,000 sequences or so, about 3,100 (7.4%) were called active. No stated cut-off is given here; in the data, active = GI50 up to about 1.1 µM and inactive = higher. Not all results are given here. Entries with a potency or affinity are not part of this list.

system: Hs-578T

Going from CISPLATIN, CHEMBL11359 to “[Bis(aminomethyl)tetramethylenesilane]tetrachloropaltinum(IV), CHEMBL2146189”, the GI50 rises from 4.98 µM to 21.2 µM (4.3-fold).

First: [Bis(aminomethyl)dimethylsilane]tetrachloroplatinum(IV), CHEMBL2146190
Second: [Bis(aminomethyl)pentamethylenesilane]dichloropaltinum(II), CHEMBL2146202
The GI50 of the first is higher: > 100 µM for the first, 1.18 µM for the second.

“[Bis(aminomethyl)tetramethylenesilane]dichloropaltinum(II), CHEMBL2146205” and “[Bis(aminomethyl)pentamethylenesilane]tetrachloropaltinum(IV), CHEMBL2146204” are within 1.5-fold of each other in GI50: 32.4 µM for the first, 28.8 µM for the second.
